Laboratory results published in PubChem BioAssay (NCI).
The panel holds about 79,000 compounds, 15% with a hit somewhere; the sample as a whole holds those more often. Unmarked numbers belong to inactive results. Active and inactive are the calls of the source. Cut-off read from the data, not from the text of the source: active = growth inhibition above about 70%; inactive = the rest.

Assays:
[1] = NCI Yeast Anticancer Drug Screen. Data for the rad50 strain (AID 155);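 note: 0% = growth of vehicle-only cultures of the same strain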; conditions: S. cerevisiae rad50 strain growth inhibition; at 50.0 µM; active compounds read high
In short: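 DNA repair mutant yeast, compound exposure, growth read-out; inhibition is taken relative to vehicle.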

[2] = NCI Yeast Anticancer Drug Screen. Data for the mec2-1 strain (AID 157); conditions: S. cerevisiae mec2-1 strain, at 50.0 µM, active compounds read high
In short: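 Mutant yeast (mec2-1) grown with compound; growth inhibition relative to vehicle control reported.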

[3] = NCI Yeast Anticancer Drug Screen. Data for the sgs1 mgt1 strain (AID 161);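 note: 0% = growth of cultures given vehicle only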; conditions: S. cerevisiae sgs1 mgt1 strain, at 50.0 µM, active compounds read high
In short: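 Growth of a repair-deficient yeast mutant was monitored after compound treatment and expressed as inhibition relative to vehicle-treated cultures.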

[4] = NCI Yeast Anticancer Drug Screen. Data for the cln2 rad14 strain (AID 165);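 note: 0% = growth equal to vehicle treated cultures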; conditions: S. cerevisiae cln2 rad14 strain, at 50.0 µM, active compounds read high
In short: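 Readout is yeast growth inhibition versus vehicle-treated controls, using a strain with cln2 and rad14 alterations exposed to compound.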

[5] = NCI Yeast Anticancer Drug Screen. Data for the bub3 strain (AID 167); conditions: S. cerevisiae bub3 mutant strain, at 50.0 µM, active compounds read high
In short: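 In this screen, a yeast mutant lacking normal mitotic checkpoint function is challenged with compound. Relative growth versus vehicle gives the inhibition value.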

[6] = NCI Yeast Anticancer Drug Screen. Data for the mlh1 rad18 strain (AID 175); conditions: S. cerevisiae mlh1 rad18 strain growth inhibition; at 50.0 µM; active compounds read high
In short: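 Genetically defined yeast (DNA repair-deficient) exposed to compounds; growth inhibition determined relative to vehicle.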

Row | SMILES | growth inhibition [1] | growth inhibition [2] | growth inhibition [3] | growth inhibition [4] | growth inhibition [5] | growth inhibition [6]
1 | COc1ccc([N+](=O)[O-])c2c(NCC(O)CO)ccnc12 (centres undefined) | -0.35% | -11% | -9.7% | -8.2% | -25.1% | -47.2%
2 | Cc1ccc(C)c(NC(=O)Oc2ccc(C(=O)OCc3ccccc3)cc2)c1 | 66.8% | 90.8% (active) | 74.9% (active) | 40.5% | 96.5% (active) | 89.5% (active)
3 | COc1ccc(C=Nc2cc([N+](=O)[O-])ccc2O)cc1 | 8.5% | -2.75% | 3.75% | -9.45% | 25.5% | 3%
4 | O=c1[nH]cccc1O | 5.2% | 5.5% | -17% | 10.4% | -8.8% | 7.25%
5 | CC1CC(=O)CC(C)C1 (centres undefined) | 1.7% | -0.1% | -10.5% | -27.1% | 19.9% | 16.6%
6 | CC1=NNC(=O)C2CCC(=O)N12 (centres undefined) | 14.8% | 1% | 7.15% | 11.1% | 12.1% | 22.8%
7 | CS(=O)(=O)OCCCCOS(C)(=O)=O | -9.5% | -23.9% | 8.55% | 2% | 12.1% | 0.05%
8 | CSCCC(NC(c1ccccc1)c1ccccc1)[P+](=O)O (centres undefined) | -53.4% | -44.8% | -37.5% | -5.15% | -3.65% | -40.1%
9 | CCOC(=O)C(NCc1cccc(C(F)(F)F)c1)(NC(=O)c1ccccc1)C(F)(F)F (centres undefined) | 12.2% | -0.95% | -1.95% | 17.9% | 8.4% | 25%
10 | Cc1ccc(C(=O)/C(C#N)=C/Nc2c(C)n(C)n(-c3ccccc3)c2=O)cc1 | 17% | 23.6% | 20.1% | 12.8% | 19.5% | 26.5%
11 | O=C1Oc2ccccc2CC1C(=O)c1ccc(Cl)cc1 (centres undefined) | -7.75% | -0.25% | 8.95% | -61.1% | -21.4% | 7.75%
12 | CN(C)c1ccc(/C=C/c2ccnc3ccc(Br)cc23)cc1 | 26.9% | 14.9% | 27.4% | 14.9% | 8.1% | 9.35%
13 | COC(=O)c1c(-c2ccccc2)cn(C)c1C | 16.9% | 9.95% | 12.8% | 5.75% | 6.6% | -6.4%
14 | COc1cc(CSCC(=O)O)ccc1O | 8.95% | 7.15% | 10.3% | -19.4% | -19.6% | -23.8%
15 | CCOc1cc2c(cnc3c4cc(OC)c(OC)cc4ccc23)cc1OC | -8.6% | -15.2% | -13.5% | -6.25% | -17.9% | -16.6%
16 | CCC/C=C(/CC)C(=O)OC(=O)/C(=C/CCC)CC | 23.9% | 2.1% | 13.8% | -7.25% | 32.1% | 13.6%
17 | O=C(Nc1ccc(N=C=S)cc1Cl)c1cc(Cl)cc(Cl)c1O | 82.3% (active) | 56.9% | 78.5% (active) | 67.7% | 82.5% (active) | 82.5% (active)
18 | CN(C)Cc1ccc(O)c(CN(C)C)n1 | -21.1% | -19.1% | -14.8% | -3.65% | -49.8% | -19.2%
19 | O=S1(=O)OCCOS(=O)(=O)C1(I)I | 11.7% | -26.2% | -2.35% | 11.4% | -9.7% | 16.2%
